Experimental data taken from PubChem BioAssay AID540275 (National Center for Advancing Translational Sciences (NCATS), 2011).
The whole screen tested about 320,000 compounds, of which about 620 (0.19%) were called active. Inconclusive results (about 6%) are left out. Cut-off read from the data, not from the text of the source: active = activation above about 80%; inconclusive = between about 30% and that limit; inactive = weaker than that. Shown is part of a subset that was picked to be rich in actives.

molecular target: Transient receptor potential cation channel subfamily V member 1 (Homo sapiens) (UniProt Q8NER1); assay: HTS Assay for Compounds that Act as Agonists of the Vanilloid Receptor 1; conditions: TRPV1-expressing cells, Fluo-8 calcium influx, agonist mode; at 8.33 µM; stronger effect = higher value; note: 0% is about no effect
Sequence (Q8NER1 whole entry, looked up): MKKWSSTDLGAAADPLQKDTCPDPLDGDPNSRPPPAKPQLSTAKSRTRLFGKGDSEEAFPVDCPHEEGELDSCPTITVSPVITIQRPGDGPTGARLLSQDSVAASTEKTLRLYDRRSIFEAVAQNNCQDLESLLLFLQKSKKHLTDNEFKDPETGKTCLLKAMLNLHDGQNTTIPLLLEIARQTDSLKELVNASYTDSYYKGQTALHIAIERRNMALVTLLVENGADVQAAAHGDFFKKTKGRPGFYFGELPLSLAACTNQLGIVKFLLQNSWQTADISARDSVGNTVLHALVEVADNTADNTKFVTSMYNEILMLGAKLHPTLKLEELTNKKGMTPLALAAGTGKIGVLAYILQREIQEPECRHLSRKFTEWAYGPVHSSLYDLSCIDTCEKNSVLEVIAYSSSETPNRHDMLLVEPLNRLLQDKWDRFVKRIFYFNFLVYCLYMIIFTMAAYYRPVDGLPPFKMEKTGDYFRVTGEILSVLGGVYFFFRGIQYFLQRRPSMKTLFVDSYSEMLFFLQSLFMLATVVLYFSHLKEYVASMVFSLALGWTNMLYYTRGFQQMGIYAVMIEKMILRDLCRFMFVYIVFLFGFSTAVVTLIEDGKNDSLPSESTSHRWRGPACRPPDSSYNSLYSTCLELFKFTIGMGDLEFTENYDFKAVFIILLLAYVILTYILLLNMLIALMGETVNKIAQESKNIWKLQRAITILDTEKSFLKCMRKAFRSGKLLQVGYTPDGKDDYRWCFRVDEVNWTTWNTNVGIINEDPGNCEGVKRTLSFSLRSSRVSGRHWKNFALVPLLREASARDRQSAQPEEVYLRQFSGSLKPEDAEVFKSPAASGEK
From the text: The transient receptor potential ion channel, family V, number 1, (TRPV1) is one of the most important molecular transducers of painful stimuli and a potential target for analgesic drug development. Although recent clinical trials with orthosteric antagonists have not produced a successful drug because of a hyperthermia side effect and their tendency to block thermal noxious pain, this ion channel is undeniably well placed in the pain pathway, and the idea of blocking pain signals before they enter the CNS is an excellent concept and of proven efficacy when TRPV1 agonists are used. We propose a new approach involving allosteric modulation to impose an activity-dependent constraint within the context of inflammation and tissue damage that would alter the responsiveness of the channel in a way that an orthosteric vanilloid antagonist cannot achieve. We believe that the allosteric modulator approach has not been explored for this target. The main goal of this proposal is to identify additional, new, potent allosteric modulators of TRPV1 that can be used to investigate TRPV1 function. Our recent report provides evidence of proof of concept, but the compounds are just at the edge of utility in terms of potency. […] The question of whether they can be used as analgesic agents is complex, but if suitable compounds are identified then testing for analgesic properties will be conducted. NIH Chemical Genomics Center [NCGC] NIH Molecular Libraries Probe Centers Network [MLPCN] MLPCN Grant: MH089480-1A1 Assay Submitter (PI): Michael Iadarola, National Institute of Dental and Cranofacial Research
Upon TRPV1 activation in TRPV1 cells, the channel opens and extracellular cations flow through the channel into the cytosol. A calcium binding dye (Fluo-8) becomes fluorescent when bound to calcium. This dye is pre-loaded into cells and is used as a marker for calcium influx. The amount of accumulated calcium is precisely quantified using the FDSS kinetic reader and the calcium dye. For the HTS assay, freshly prepared cells are plated at a density of 2000/well in 3 ul medium in 1536-well plates and cultured overnight at 35.5C. Cells will be loaded with 1 ul of the homogeneous calcium dye (ABD Bioquest) at room temperature for 40 to 90 minutes. Plates will be loaded into the FDSS kinetic reader and a 1 sec / cycle for 10 second baseline signal will be measured. Compound library will then be added with a pintool at 23 nl and measured kinetically for 3 minutes. This portion of the read is considered the agonist portion of the screen. Following the 3 minutes of incubation, an on board pipettor will deliver 1 ul of capsaicin for a final concentration equal to the EC20. Signal will be measured kinetically for an additional 2 minutes. This portion of the read is considered the allosteric enhancer portion of the screen. The FDSS reader has a standard filter set capable of measuring calcium bound Fluo-8 (ex=480 and em=520 nm).

activation, inactive:
CN(C)C(=O)c1ccc(NC(=O)COC(=O)c2cc3c(s2)CCCCC3)cc1 1.68%, CC(=O)c1c(C)[nH]c(C(=O)COc2ccc3c(C)cc(=O)oc3c2)c1C -2.89%, Cc1cnc(NC(=O)c2ccc(Cl)nc2)s1 1.7%, O=C(CSc1ncnc2sccc12)N1CCN(C(=O)c2cccs2)CC1 0.688%, CC(=O)c1ccc(OCCCC(=O)Nc2ccc(C)c(S(=O)(=O)N3CCOCC3)c2)cc1 5.88%, O=C(Nc1ccc(C(F)(F)F)cc1)c1cccc(-n2cnnn2)c1 11.1%, Cc1cc(C)c(CN2CCN(C(=O)Cn3ccc(NC(=O)OCc4ccccc4)nc3=O)CC2)c(C)c1 1.97%, Cc1ccc(C(=O)NCCNC(=O)c2ccccc2)cc1 12.5%, N#Cc1ccc(OCC(=O)NC(=O)NC2CCS(=O)(=O)C2)cc1 (centres undefined) -0.359%, COc1cc(C(=O)NNC(=O)CN2C(=O)NC3(CCCC3)C2=O)cc(OC)c1OC -0.801%, CCCC(NCC(=O)Nc1ccccc1C(=O)NC1CC1)c1ccccc1 (centres undefined) 21.8%, Cc1ccc(CN2CC(C(=O)N3CCN(S(=O)(=O)c4ccccc4)CC3)CC2=O)cc1 (centres undefined) 0.927%, CN(C(=O)COC(=O)Cn1cnc2c1c(=O)n(C)c(=O)n2C)C1(C#N)CCCCC1 -2.27%, CCOc1cc(/C=C/C(=O)OCC(=O)NCCN2C(=O)CSC2=O)ccc1OCC(C)C 3.05%, CN(CC(=O)NC1CCN(Cc2ccccc2)CC1)S(=O)(=O)c1ccc(Cl)s1 7.2%, CCCCn1nc(C(=O)Nc2cccc(C(=O)NC3CC3)c2)c2ccccc2c1=O 17.8%, Cc1ccc(C(=O)CN2C(=O)NC3(CCOc4ccccc43)C2=O)s1 (centres undefined) -5.77%, CCOc1ccc(OCC(=O)OC(C)C(=O)NC2CCCCC2C)cc1 (centres undefined) 11.7%, CSCCC(NC(=O)c1ccco1)C(=O)NCCc1ccc(F)cc1 (centres undefined) 0.184%, S=C(NNC(=S)NC1CC2C=CC1C2)NC1CC2C=CC1C2 (centres undefined) 1.8%, CC(=O)Nc1ccc(S(=O)(=O)NC(C)C(=O)OCCOc2ccc(F)cc2)cc1 (centres undefined) 3.17%, COc1ccc([C@H]2CC(=O)C=C(/C=C/c3ccc(Cl)cc3)C2)cc1 6.1%, COc1ccc(S(=O)(=O)Nc2cccc3cccnc23)c(N)c1 7.86%, COc1ccccc1CNS(=O)(=O)c1cc(C(=O)NCc2ccccn2)c(Cl)cc1Cl -2.79%, N#Cc1cccc(NC(=O)C2CCCN(C(=O)c3ccc(Cl)cc3)C2)c1 (centres undefined) 11.9%, Cc1onc(C(=O)NN)c1-c1csc(COc2ccccc2)n1 2.64%, O=C1C=C(c2cccc(Cl)c2O)C[C@@H](c2ccc(F)cc2)C1 15.9%, Cc1ccccc1S(=O)(=O)N1[C@@H](c2cccc(Cl)c2)C(C(=O)O)=CC[C@H]1c1ccc(Cl)cc1 -4.35%, CSc1ccc(Cl)c(C(=O)OCC(=O)N2CCNC2=O)c1 5.56%, CCCCN(CC(=O)Nc1cccc(S(=O)(=O)N2CCCC2)c1)Cc1nc2ccccc2c(=O)[nH]1 26.8%, CNS(=O)(=O)c1cccc(C(=O)OCCCC(=O)c2ccccc2)c1 4.36%, C/C(=N\NC(=O)c1cccc(N2CCCC2=O)c1)c1ccc(N)cc1 -0.551%, COc1ccc(NS(=O)(=O)c2cc(NC(=O)COc3ccccc3F)ccc2OC)cc1 0.255%, O=c1c2ccccc2ccc2ccc(P(=O)(O)O)cc12 -0.0431%, O=C(NC1CCCC1)c1cc(-c2ccccc2)on1 22.2%, CCOC(=O)c1sc(N)c(C#N)c1COC(=O)C1=COCCO1 -7.68%, O=C(Nc1ccncc1)c1cc(-c2ccccn2)nc2ccc(Br)cc12 0.349%, Cc1ccc2ccc3c(c2n1)NS(=O)(=O)c1ccccc1-3 -1.69%, CCN(c1ccccc1)S(=O)(=O)c1cccc(C(=O)NCc2ccccc2CN2CCOCC2)c1 10.7%, COc1ccc(-c2c(-c3cc(OC)cc(OC)c3)n(C)c3ccc(-c4ccn[nH]4)cc23)cc1 -1.55%, COc1cccc(N2CCN(CC(=O)Nc3ccnn3C3CCCC3)CC2)c1 1.23%, Oc1ccc(Cl)cc1C1C=C(c2ccc3c(c2)OCO3)NC(c2c(F)cccc2Cl)N1 (centres undefined) 2.17%, CN1CCN(S(=O)(=O)c2ccc(N3CCN(c4ccccc4O)CC3)c([N+](=O)[O-])c2)CC1 4.24%, COC(=O)[C@]1(C)CCC[C@@]2(C)C3CC[C@]4(OC(C)=O)C[C@@]3(CCC21)CC4=NO (some centres undefined) 19.3%, Cc1ccc(NC(=O)c2cccc(S(=O)(=O)N3CCCc4ccccc43)c2)nc1 21.4%, Cc1cccc(OCCC(=O)OCc2csc(CC(=O)Nc3ccccc3C)n2)c1 14.6%, O=C(Nc1cccc2cccnc12)C(F)(F)F -6.93%, COc1ccc(-c2csc(Cc3nc(O)cs3)n2)cc1 4.2%, O=C(NC1CC1)c1cccc(Br)c1 -0.868%, CC1CCN(C2=NC(=O)/C(=C/c3ccc(O)cc3)S2)CC1 2.66%, O=C(O)/C=C/c1cn(Cc2ccccc2)nc1-c1cccs1 2.25%, CCOc1ccc(CCNC(=O)COC(=O)c2c(OC)cccc2OC)cc1OCC -2.55%, OCC[C@H]1C[C@H](O)[C@@H](O)[C@]2(Cc3ccccc3CO2)O1 1.78%, CC1CCCCC1NC(=O)NC(=O)COC(=O)C1=NN(c2ccccc2)C(=O)CC1 (centres undefined) 0.278%, Cc1cccc(Nc2nnc(SCC(=O)c3c(N)n(C4CC4)c(=O)[nH]c3=O)s2)c1C -1.01%, COc1ccc(Cl)cc1NC(=O)CCN1CCOCC1 -0.647%, COc1ccc(C)cc1NC(=O)CN1c2cccc3cccc(c23)S1(=O)=O -0.498%, CCN1C(=O)C(=O)N(CC(=O)Nc2cc(C)ccc2C)C1=O -7.91%, CCN(CC(=O)Nc1ccc(OC)cc1)C(=O)CSCc1ccc(C)cc1 12.3%, Cc1cccn2c(=O)c3cc(C(=O)NCCN4CCOCC4)c(=N)n(Cc4cccnc4)c3nc12 22.9%, Cc1sc2ncnc(N3CCC(C(=O)Nc4ccc(F)cc4Cl)CC3)c2c1C 1.84%, CCN(CC(=O)Nc1ccccc1OC)C(=O)CC1CC2CCC1C2 (centres undefined) 23.5%, Oc1ccc(Cl)cc1C1C=C(c2ccc3c(c2)OCO3)NC(c2ccc(F)c(Br)c2)N1 (centres undefined) 6.1%, Cc1ccc(S(=O)(=O)N2CC(O)C[C@H]2C(=O)OCC(=O)Nc2ccc(N3CCOCC3)cc2)cc1C (some centres undefined) -0.193%, O=C(O)c1ccc(N/N=C/c2cn(-c3ccccc3)nc2-c2cccs2)cc1 -2.97%, COc1ccc(NC(=O)Cn2cc(C(=O)c3ccncc3)c(=O)c3cc(C)ccc32)cc1Cl 3.63%, CC(C(=O)Nc1ccc(S(=O)(=O)N2CCCC2)cc1)N(C)Cc1ccc(F)cc1 (centres undefined) 17.2%, C=C1CCC(N(O)c2cc(C)on2)C(=C)CCC2C1CC2(C)C (centres undefined) 13.2%, COc1ccc(NC(=O)COC(=O)c2n[nH]c3ccccc23)c(OC)c1 2.58%, COc1ccc(C(=O)OCC(=O)c2cc(C)n(CC3CCCO3)c2C)cc1[N+](=O)[O-] (centres undefined) -3.97%, NC(=O)NCCCC(=O)O 5.36%, COc1ccc(S(=O)(=O)N2CCN(CC(=O)N3c4ccccc4CC3C)CC2)cc1OC (centres undefined) -0.777%, Cc1ccc(S(=O)(=O)NCCC(=O)NCc2ccc(Cl)cc2)cc1C 21.8%, CCc1ccc(C(=O)N2CCN(S(=O)(=O)c3sc(C(=O)O)c(C)c3C(=O)O)CC2)cc1 0.16%, O=C(N/N=C/c1cccc(Br)c1)c1ccc(N2CCCC2=O)cc1 14.1%, O=C(COC(=O)CCCN1C(=O)c2cccc3cccc(c23)C1=O)NC1CCS(=O)(=O)C1 (centres undefined) -0.543%, C[C@H](NC(=O)c1[nH]cnc1C(=O)Nc1nccs1)c1ccccc1 3.08%, O=S(=O)(c1cccs1)N1CCN(CCOc2ccccc2)CC1 10.7%, Cc1nc2c(c(=O)n1Cc1ccco1)c1nc3ccccc3nc1n2Cc1ccccc1 1.97%, O=C(NCC1CCCO1)c1cc2c(s1)CCCC2 (centres undefined) 17.2%, Cc1nc(-c2ccc(F)cc2)c(CC(=O)N(C)CC(=O)Nc2c(C)cccc2C)s1 -1.54%

activation, active:
CC(C)c1ccc(NC(=S)NC2CC3C=CC2C3)cc1 (centres undefined) 88.8%, Cc1ccc2nc(-c3ccccn3)cc(C(=O)Nc3ccc4c(c3)OCO4)c2c1 90.2%, CCc1ccc(/C=C2\SC(N3CCOCC3)=NC2=O)cc1 89.7%, Cc1cccc(C(=O)Nc2ccc3c(c2)C(=O)N(CC(C)C)C3=O)c1 80.9%, CC(C)(C)c1ccc(NC(=O)NCc2ccco2)cc1 89.3%, O=C(c1cc2cc(Br)cc(Br)c2oc1=O)N1CCOCC1 87.7%, CC(C)(C)C(=O)OCc1nc(-c2ccc(O)c(O)c2)cs1 91.2%, O=C(/C=C\c1cn(-c2ccccc2)nc1-c1cccs1)N1CCOCC1 96.6%
